Assays:
Experiment in all cases: DAPPL (digital affinity profiling via proximity ligation, sequencing); 10 mM Tris-HCl pH 7.5, 50 mM NaCl, 1 mM DTT, 4% glycerol, room temperature, 30 min; GST-TFs on glutathione beads, 16-mer random dsDNA library, 0.1% formaldehyde crosslink after washing; high values mean tight binding
Settings in all cases: protein: recombinant; tags: N-terminal GST; dsDNA, one strand shown
[1] = target: T1, ELK1 (Homo sapiens, UniProt P19419 1-428)
T1 sequence: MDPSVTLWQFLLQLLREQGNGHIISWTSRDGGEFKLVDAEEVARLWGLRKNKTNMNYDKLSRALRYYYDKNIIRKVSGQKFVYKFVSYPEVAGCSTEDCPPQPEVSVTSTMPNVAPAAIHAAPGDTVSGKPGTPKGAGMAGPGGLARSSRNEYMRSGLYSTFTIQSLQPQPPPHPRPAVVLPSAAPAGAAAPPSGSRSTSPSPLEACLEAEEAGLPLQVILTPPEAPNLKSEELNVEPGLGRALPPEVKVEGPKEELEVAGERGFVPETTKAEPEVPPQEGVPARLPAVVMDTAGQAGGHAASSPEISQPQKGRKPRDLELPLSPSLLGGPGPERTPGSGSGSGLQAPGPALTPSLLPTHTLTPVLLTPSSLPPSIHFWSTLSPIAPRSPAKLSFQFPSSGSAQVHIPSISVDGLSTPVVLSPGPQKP
Summary of the method: (§1)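 Binding signal is each hexamer's read frequency for a factor divided by its frequency in the tag-only sample. The factors were GST-fused human transcription factors from yeast, captured on glutathione beads, DNA-barcoded and pooled with that sample. Pools were incubated with 200 nmole of a random double-stranded 16-mer DNA library in Tris/NaCl/DTT/glycerol buffer at room temperature for 30 min, then washed, crosslinked with 0.1% formaldehyde, proximity-ligated with BsaI/T4 ligase (1 h, 37 °C), PCR-amplified and sequenced on an Illumina NextSeq500.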

[2] = target: T2, GABPA (Homo sapiens, UniProt Q06546 1-454)
T2 sequence: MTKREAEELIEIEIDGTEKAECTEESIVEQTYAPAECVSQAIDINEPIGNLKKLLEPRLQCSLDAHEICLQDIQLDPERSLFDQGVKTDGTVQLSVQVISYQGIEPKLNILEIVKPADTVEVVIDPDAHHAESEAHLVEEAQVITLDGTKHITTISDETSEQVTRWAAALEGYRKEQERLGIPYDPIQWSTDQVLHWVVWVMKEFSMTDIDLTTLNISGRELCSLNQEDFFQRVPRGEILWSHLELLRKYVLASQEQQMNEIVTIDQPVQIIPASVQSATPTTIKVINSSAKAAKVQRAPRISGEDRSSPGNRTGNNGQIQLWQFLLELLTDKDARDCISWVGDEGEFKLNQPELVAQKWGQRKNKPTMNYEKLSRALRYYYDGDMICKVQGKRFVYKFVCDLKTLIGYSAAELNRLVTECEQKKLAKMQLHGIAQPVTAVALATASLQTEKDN
Summary of the method: as §1

[3] = target: T3, ERG (Homo sapiens, UniProt P11308 1-479)
T3 sequence: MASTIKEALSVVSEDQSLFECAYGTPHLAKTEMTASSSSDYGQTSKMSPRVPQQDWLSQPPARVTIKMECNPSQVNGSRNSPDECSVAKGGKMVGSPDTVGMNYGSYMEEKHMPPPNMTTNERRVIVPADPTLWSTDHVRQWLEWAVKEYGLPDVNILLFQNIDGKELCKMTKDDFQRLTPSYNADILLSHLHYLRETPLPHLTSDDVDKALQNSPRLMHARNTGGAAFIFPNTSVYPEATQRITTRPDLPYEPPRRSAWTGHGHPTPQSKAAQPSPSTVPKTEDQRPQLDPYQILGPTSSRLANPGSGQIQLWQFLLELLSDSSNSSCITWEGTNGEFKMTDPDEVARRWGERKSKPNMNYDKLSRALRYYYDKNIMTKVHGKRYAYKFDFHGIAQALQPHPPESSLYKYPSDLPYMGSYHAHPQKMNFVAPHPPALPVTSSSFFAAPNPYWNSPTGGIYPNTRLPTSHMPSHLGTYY
Summary of the method: as §1

[4] = target: ELF1 (Homo sapiens, UniProt P32519 1-619)
Summary of the method: as §1

[5] = target: SPIB (Homo sapiens, UniProt Q01892 1-262)
Summary of the method: as §1

[6] = target: T4, FEV (Homo sapiens, UniProt Q99581 1-238)
T4 sequence: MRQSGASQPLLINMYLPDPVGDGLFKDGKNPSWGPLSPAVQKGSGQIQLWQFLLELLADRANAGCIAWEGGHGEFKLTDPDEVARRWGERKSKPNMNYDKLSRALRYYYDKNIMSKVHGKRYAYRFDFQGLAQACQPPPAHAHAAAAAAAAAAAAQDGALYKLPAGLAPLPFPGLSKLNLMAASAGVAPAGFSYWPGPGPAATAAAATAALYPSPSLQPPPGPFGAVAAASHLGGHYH
Summary of the method: as §1

[7] = target: ETV5 (Homo sapiens, UniProt P41161 1-510)
Summary of the method: as §1

[8] = target: ELF4 (Homo sapiens, UniProt Q99607 1-663)
Summary of the method: as §1

[9] = target: T5, ETV2 (Homo sapiens, UniProt O00321 1-342)
T5 sequence: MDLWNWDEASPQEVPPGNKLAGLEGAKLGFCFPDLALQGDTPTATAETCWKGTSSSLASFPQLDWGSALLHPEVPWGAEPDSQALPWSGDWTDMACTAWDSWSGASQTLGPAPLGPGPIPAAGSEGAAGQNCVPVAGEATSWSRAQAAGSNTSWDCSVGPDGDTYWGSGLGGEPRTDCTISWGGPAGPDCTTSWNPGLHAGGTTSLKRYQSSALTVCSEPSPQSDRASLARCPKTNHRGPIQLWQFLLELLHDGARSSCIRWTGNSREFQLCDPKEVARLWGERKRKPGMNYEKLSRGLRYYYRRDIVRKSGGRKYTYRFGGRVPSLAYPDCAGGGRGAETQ
Summary of the method: as §1

[10] = target: T6, ELF3 (Homo sapiens, UniProt P78545 1-371)
T6 sequence: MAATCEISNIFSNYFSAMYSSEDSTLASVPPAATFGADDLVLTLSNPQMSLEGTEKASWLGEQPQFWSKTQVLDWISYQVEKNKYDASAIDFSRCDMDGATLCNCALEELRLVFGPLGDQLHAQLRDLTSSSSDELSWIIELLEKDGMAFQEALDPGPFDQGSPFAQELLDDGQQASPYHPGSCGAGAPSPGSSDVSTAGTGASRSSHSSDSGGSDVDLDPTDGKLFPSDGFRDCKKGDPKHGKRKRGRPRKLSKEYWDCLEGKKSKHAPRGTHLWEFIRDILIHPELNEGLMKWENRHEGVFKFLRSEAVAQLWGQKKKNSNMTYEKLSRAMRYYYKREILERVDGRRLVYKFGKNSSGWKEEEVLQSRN
Summary of the method: as §1

[11] = target: T7, ERF (Homo sapiens, UniProt P50548 1-548)
T7 sequence: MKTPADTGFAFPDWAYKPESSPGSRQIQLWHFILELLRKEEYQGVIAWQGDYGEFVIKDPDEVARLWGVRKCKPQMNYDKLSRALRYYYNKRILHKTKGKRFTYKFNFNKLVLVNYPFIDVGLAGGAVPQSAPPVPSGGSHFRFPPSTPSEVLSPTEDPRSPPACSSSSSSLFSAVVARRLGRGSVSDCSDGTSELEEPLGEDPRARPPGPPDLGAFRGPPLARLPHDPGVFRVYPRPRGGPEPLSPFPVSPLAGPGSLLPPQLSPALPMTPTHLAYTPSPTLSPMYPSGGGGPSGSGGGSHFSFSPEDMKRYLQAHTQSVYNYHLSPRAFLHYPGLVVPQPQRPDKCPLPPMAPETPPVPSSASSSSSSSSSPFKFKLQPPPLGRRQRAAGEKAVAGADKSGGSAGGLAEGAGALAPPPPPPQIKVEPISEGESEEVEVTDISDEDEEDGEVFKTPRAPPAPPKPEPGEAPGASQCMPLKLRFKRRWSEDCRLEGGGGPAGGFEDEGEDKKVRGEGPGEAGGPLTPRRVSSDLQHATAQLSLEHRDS
Summary of the method: as §1

[12] = target: T8, ETV3L (Homo sapiens, UniProt Q6ZN32 1-361)
T8 sequence: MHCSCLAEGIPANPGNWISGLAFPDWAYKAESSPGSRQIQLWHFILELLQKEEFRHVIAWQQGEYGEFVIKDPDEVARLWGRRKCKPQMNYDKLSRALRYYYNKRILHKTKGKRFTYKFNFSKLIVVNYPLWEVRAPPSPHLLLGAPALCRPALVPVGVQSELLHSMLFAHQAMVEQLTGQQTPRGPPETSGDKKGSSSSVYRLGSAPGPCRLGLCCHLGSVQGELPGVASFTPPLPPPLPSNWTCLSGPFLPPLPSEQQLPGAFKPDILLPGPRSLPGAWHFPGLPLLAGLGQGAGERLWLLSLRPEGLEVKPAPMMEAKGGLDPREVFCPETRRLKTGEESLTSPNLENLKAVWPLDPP
Summary of the method: as §1

[13] = target: T9, ETS2 (Homo sapiens, UniProt P15036 1-469)
T9 sequence: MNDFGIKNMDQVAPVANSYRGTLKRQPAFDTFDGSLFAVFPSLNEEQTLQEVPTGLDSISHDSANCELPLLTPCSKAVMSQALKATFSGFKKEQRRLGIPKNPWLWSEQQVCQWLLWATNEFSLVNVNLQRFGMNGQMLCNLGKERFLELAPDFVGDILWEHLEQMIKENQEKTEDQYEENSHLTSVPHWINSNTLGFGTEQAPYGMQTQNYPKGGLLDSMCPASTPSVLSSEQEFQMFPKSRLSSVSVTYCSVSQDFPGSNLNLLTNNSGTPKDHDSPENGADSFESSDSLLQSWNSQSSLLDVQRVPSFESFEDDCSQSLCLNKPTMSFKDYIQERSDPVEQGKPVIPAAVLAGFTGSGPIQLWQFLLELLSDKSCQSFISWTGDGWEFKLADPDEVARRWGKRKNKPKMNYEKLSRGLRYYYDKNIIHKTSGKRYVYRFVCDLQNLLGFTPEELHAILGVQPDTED
Summary of the method: as §1

[14] = target: T10, SPDEF (Homo sapiens, UniProt O95238 1-335)
T10 sequence: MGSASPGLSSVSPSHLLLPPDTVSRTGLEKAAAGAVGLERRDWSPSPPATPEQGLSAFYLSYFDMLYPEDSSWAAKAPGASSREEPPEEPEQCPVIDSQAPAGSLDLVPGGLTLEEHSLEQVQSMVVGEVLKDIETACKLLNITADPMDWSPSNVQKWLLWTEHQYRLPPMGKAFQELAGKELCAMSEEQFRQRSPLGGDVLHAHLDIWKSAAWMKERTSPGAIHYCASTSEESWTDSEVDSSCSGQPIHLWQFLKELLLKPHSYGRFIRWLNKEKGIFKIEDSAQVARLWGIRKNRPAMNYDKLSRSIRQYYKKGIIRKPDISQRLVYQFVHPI
Summary of the method: as §1

[15] = target: T11, ETV7 (Homo sapiens, UniProt Q9Y603 1-341)
T11 sequence: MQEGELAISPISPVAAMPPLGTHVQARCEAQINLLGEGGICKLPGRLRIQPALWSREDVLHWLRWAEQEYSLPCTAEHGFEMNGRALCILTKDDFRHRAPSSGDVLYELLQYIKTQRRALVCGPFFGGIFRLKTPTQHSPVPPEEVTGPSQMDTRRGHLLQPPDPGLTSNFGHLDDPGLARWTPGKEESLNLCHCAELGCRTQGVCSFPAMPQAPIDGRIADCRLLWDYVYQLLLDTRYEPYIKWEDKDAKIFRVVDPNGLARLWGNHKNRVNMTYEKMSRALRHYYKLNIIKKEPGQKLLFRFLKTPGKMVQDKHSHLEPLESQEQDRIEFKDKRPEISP
Summary of the method: as §1

[16] = target: T12, ETV3 (Homo sapiens, UniProt P41162-2 1-143)
T12 sequence: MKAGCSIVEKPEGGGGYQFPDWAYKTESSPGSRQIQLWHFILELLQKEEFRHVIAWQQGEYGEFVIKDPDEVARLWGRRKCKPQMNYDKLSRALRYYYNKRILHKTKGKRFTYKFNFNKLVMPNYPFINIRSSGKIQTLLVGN
Summary of the method: as §1

[17] = target: ETV6 (Homo sapiens, UniProt P41212 1-452)
Summary of the method: as §1

Sequence of ETV5 (P41161 whole entry): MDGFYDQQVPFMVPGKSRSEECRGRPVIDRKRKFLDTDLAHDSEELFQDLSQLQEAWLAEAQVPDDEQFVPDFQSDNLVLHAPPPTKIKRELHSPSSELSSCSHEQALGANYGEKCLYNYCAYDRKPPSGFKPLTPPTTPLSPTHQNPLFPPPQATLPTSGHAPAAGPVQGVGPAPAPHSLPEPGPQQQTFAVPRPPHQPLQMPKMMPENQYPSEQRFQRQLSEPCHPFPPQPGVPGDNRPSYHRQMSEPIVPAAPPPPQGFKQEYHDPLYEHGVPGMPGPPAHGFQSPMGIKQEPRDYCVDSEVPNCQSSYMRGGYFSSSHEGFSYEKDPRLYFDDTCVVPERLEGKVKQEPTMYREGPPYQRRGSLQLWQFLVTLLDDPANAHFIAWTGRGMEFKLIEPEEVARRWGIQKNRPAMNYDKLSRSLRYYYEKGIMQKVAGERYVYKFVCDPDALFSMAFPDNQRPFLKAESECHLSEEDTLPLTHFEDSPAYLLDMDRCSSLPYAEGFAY
Sequence of SPIB (Q01892 whole entry): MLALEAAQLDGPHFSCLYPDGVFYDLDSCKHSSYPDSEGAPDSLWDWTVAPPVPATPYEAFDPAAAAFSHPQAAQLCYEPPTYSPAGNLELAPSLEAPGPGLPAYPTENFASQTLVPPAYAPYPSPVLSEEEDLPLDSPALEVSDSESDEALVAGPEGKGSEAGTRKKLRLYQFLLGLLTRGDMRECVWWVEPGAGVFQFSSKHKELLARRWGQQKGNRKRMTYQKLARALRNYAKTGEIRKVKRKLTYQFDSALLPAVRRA
Sequence of ELF4 (Q99607 whole entry): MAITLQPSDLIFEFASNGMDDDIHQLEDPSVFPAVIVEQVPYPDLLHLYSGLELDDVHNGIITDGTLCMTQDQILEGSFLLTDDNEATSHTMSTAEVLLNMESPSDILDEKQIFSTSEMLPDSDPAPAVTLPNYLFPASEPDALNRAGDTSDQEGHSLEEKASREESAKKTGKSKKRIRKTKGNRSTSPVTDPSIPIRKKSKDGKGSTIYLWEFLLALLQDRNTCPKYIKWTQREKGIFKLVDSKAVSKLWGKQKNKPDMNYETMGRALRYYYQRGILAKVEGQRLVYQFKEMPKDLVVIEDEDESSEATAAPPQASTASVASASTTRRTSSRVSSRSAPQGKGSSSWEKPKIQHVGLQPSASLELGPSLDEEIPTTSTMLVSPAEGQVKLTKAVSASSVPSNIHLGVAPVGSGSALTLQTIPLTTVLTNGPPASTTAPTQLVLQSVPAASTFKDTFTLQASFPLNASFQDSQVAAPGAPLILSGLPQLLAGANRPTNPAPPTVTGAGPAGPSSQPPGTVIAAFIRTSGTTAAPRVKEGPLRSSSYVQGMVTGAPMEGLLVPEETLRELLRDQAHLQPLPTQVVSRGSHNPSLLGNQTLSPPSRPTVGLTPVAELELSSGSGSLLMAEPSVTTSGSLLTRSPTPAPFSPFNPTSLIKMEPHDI
Sequence of ETV6 (P41212 whole entry): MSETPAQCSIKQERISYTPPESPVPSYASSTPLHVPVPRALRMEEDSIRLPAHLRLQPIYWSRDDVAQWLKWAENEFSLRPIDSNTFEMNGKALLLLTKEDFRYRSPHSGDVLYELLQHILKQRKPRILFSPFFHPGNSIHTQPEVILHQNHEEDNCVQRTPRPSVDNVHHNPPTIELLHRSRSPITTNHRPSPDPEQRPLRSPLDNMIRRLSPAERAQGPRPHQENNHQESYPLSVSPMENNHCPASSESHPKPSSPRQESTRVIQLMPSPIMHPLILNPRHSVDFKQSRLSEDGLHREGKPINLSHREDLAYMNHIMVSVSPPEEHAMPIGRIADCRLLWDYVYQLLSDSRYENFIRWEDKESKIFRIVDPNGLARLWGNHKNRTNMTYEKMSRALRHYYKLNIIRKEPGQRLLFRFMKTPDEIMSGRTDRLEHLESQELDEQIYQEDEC
Sequence of ELF1 (P32519 whole entry): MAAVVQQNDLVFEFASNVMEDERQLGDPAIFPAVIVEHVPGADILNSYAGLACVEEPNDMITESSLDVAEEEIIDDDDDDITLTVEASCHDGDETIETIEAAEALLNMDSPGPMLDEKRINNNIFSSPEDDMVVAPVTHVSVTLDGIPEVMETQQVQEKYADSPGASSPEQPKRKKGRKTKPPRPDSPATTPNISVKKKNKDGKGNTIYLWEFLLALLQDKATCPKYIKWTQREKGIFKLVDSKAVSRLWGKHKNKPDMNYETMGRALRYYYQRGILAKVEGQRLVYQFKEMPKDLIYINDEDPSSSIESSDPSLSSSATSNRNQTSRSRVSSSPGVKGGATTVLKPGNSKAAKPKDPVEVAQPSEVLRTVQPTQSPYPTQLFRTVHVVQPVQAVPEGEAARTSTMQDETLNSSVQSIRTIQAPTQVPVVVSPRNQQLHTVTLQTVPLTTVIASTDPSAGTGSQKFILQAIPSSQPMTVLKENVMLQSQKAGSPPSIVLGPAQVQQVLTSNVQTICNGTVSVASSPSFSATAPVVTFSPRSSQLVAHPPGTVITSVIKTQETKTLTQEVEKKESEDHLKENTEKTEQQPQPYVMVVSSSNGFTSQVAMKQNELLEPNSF

Sequence: CCGCAG
- binding signal [1]: 1.09 fold enrichment (6-mer frequency, TF over GST control)
- binding signal [2]: 1.13 fold enrichment (6-mer frequency, TF over GST control)
- binding signal [3]: 1.06 fold enrichment (6-mer frequency, TF over GST control)
- binding signal [4]: 1.01 fold enrichment (6-mer frequency, TF over GST control)
- binding signal [5]: 1.21 fold enrichment (6-mer frequency, TF over GST control)
- binding signal [6]: 1.08 fold enrichment (6-mer frequency, TF over GST control)
- binding signal [7]: 1.12 fold enrichment (6-mer frequency, TF over GST control)
- binding signal [8]: 1.07 fold enrichment (6-mer frequency, TF over GST control)
- binding signal [9]: 1.22 fold enrichment (6-mer frequency, TF over GST control)
- binding signal [10]: 1.19 fold enrichment (6-mer frequency, TF over GST control)
- binding signal [11]: 1.12 fold enrichment (6-mer frequency, TF over GST control)
- binding signal [12]: 1.02 fold enrichment (6-mer frequency, TF over GST control)
- binding signal [13]: 1.06 fold enrichment (6-mer frequency, TF over GST control)
- binding signal [14]: 1.07 fold enrichment (6-mer frequency, TF over GST control)
- binding signal [15]: 1.12 fold enrichment (6-mer frequency, TF over GST control)
- binding signal [16]: 1.07 fold enrichment (6-mer frequency, TF over GST control)
- binding signal [17]: 1 fold enrichment (6-mer frequency, TF over GST control)

— publication PMC7862700, “An all-to-all approach to the identification of sequence-specific readers for epigenetic DNA modifications on cytosine”
